# Data from PubChem BioAssay AID881 (National Center for Advancing Translational Sciences (NCATS), 2007).
# In all, about 110,000 compounds went through this assay and about 610 (0.55%) were called active. Roughly 3% stayed inconclusive and do not appear here. Calls follow the shape of the dose curve; as a rule, active = well fitted inhibition curve with a large enough effect; inconclusive = small, poorly fitted or top-dose-only effect; inactive = no such curve, though single readings can be large or run the other way. The list comes from a sample in which actives are over-represented; it also holds similar structures and randomly drawn compounds.
# Molecular target: Polyunsaturated fatty acid lipoxygenase ALOX15B (Homo sapiens) (UniProt O15296)
# Test: qHTS Assay for Inhibitors of 15-hLO-2 (15-human lipoxygenase 2); also: nearly all actives have a fitted effect of over 60% in size
# Conditions: purified 15hLO-2, xylenol orange hydroperoxide absorbance; series mostly up to 57.1 µM; activity change, negative = inhibition: at the top concentration
# In short: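 Purified human 15hLO-2 (50 nM final) preincubated with compounds 15 min at room temperature in 25 mM Hepes pH 7.5, 0.01% Triton X-100, then 45 uM arachidonic acid added for 90 min; hydroperoxide detected via ferrous/xylenol orange, 573/405 nm absorbance ratio.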
# % is scaled to controls: 0 for no effect and ±100 for the full control effect; potency is read from the fitted curve at half-maximal effect.
# Sequence of Polyunsaturated fatty acid lipoxygenase ALOX15B (Homo sapiens) (O15296 whole entry, looked up): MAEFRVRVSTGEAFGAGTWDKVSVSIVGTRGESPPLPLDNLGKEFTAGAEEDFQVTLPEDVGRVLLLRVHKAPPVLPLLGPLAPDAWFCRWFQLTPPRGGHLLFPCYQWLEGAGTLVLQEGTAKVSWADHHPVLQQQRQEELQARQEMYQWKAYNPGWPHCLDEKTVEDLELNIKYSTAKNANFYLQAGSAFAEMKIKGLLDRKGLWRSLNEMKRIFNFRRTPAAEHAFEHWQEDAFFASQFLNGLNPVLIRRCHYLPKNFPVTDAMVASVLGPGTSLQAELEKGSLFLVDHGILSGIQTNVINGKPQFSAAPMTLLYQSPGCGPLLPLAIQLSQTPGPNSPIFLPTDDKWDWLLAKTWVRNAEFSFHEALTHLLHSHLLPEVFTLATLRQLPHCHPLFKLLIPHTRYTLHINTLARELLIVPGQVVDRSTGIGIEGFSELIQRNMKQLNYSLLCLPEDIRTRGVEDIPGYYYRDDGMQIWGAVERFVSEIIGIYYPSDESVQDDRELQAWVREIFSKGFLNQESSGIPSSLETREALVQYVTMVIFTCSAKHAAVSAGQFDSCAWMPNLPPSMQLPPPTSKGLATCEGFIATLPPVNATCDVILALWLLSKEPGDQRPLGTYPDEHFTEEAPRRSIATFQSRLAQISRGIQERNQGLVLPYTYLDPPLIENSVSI
Compound,"activity change, negative = inhibition",Potency
C=CCNC(=S)NNc1ncnc2sc3c(c12)CC(C)(C)OC3,-29% (inactive),
COc1ccc(CN2CCCCC2C)cc1OC (stereo not drawn),-1.37% (inactive),
COc1ccccc1NC(=O)[C@H](COCc1ccccc1)NC(=O)OC(C)(C)C,-3.55% (inactive),
N#Cc1ccc(Oc2cc(C(F)(F)F)nc(-c3ccccn3)n2)cc1,5.16% (inactive),
O=c1onc(-c2cccs2)n1Cc1ccccc1,-5.38% (inactive),
CCc1c(C)[nH]c(=S)c(C#N)c1C,,31.6 µM (active)
Cc1nnc(NC(=O)CCCOc2ccccc2)s1,-12.9% (inactive),
CCN(CC)c1ccc(NC(=O)c2ccc(Cl)nc2)cc1,-20.5% (inactive),
COc1cc(OC)cc(C(=O)NC(=S)N2CCN(c3ccc(C(F)(F)F)cc3[N+](=O)[O-])CC2)c1,-13% (inactive),
Cc1cc2oc(=O)cc(-c3ccccc3)c2c(C)c1-c1ccc(OC(F)(F)F)cc1,-5.36% [at 0.0915 µM] (inactive),
CSCc1cc(N(C)C)nc(SCc2ccc(Cl)cc2Cl)n1,17.6% (inactive),
CC1O[C@@H](Oc2c(-c3ccc(O)c(O)c3)oc3cc(O)cc(O)c3c2=O)C(O)C(O)C1O (stereo partly drawn),-4.62% (inactive),
Cc1ccccc1-c1ccc(C(=O)O)s1,-3.34% [at 0.0915 µM] (inactive),
C=CC(=O)c1ccc2ccccc2c1,,2 µM (active)
Cc1cccc([C@H]2[C@@H]3C=CC[C@@H](C)[C@@H]3C(=O)N2Cc2ccccc2)c1,-6.63% [at 0.0915 µM] (inactive),
Cc1ccc(-c2cc(=O)c3ccc(Cl)cc3[nH]2)cc1,-2.63% [at 0.0915 µM] (inactive),
O=C(NCc1ccco1)C1CCCN(S(=O)(=O)c2ccccc2)C1 (stereo not drawn),-2.62% (inactive),
O=C(CSCc1ccc(Cl)cc1)N1CCCCC1,1.73% (inactive),
Cn1c(SCC(=O)NC2CCCCC2)nnc1-c1cc2ccccc2o1,6.06% (inactive),
Cc1ccc(C(=O)OC2=CC(=O)CC(C)(C)C2)cc1,-18% [at 11.4 µM] (inactive),
COc1cccc(N=c2oc3c(C)ncc(CO)c3cc2C(N)=O)c1,-13.3% (inactive),
Cc1ccc(F)c(NC(=O)CCc2ccccc2)c1,2.82% (inactive),

Compound,"activity change, negative = inhibition",Potency
COc1ccc(C(=O)NNC(=O)c2cnccn2)cc1[N+](=O)[O-],-1.79% (inactive),
Cc1ccc(/C=N/NC(=O)Cn2nc(C)c(Br)c2C)o1,-9.43% (inactive),
COc1ccc(C)cc1N(C)C(=O)c1coc(=O)c2ccccc12,-9.94% (inactive),
O=C(Nc1cc(C(F)(F)F)ccc1Cl)c1cc2nc3c(c(C(F)(F)F)n2n1)CCCC3,-8.67% (inactive),
COc1ccc(C(=O)CN(C(=O)c2ccc(Cl)cc2)N2C(=O)c3ccccc3C2=O)cc1,-10.7% (inactive),
CCOC(=O)c1c(NC(C)=O)sc2c(O)c(Br)ccc12,-25.8% (inactive),
N#CC1=C(SCc2ccc(C#N)cc2)N=C(N)C(c2nc(-c3ccccc3)cs2)C12CCCCC2 (stereo not drawn),-1.4% (inactive),
Cc1ccc(NC2(C#N)C(=O)Nc3ccccc32)cc1 (stereo not drawn),-9.55% (inactive),
S=C(NCc1cccs1)Nc1ccc(Cl)cc1,-14.3% (inactive),
CC(=O)c1ccc2c(ccc3ccccc32)c1,-0.686% (inactive),
c1cnc(Nc2nc(-c3ccc4ccccc4c3)cs2)nc1,-9.83% (inactive),
COc1cccc(OC)c1C(=O)Nc1ccc(N2CCCCC2)cc1,3.88% (inactive),
CCCC1NC(=O)NC(C)=C1C(=O)OCC (stereo not drawn),-5.77% (inactive),
COc1ccc(N2CCN(C(=O)CNC(=O)c3ccc(C(C)(C)C)cc3)CC2)cc1,-1.78% (inactive),
COc1cc(/C=N/O)cc(Br)c1OS(=O)(=O)c1ccc(C)cc1,9.08% (inactive),
COc1ccc(SCc2noc(C(=O)NCC3CCCO3)c2C(=O)O)cc1 (stereo not drawn),-4.14% (inactive),
CCOC(=O)C1=C(C(=O)OCC)C(C(=O)OCC)N(S(=O)(=O)C(F)(F)F)c2ccccc21 (stereo not drawn),7.83% [at 0.0915 µM] (inactive),
Cc1cccc(N2C(=O)c3cccnc3C2=O)c1,-4.64% (inactive),
Cc1c(Br)cc(C(=O)N2CCCCCC2)c(C)c1C,3.77% (inactive),
O=C1Nc2ccccc2C12Nc1ccccc1S2 (stereo not drawn),,7.94 µM (active)
COCc1cc(C(C)=O)ccc1OC,1.18% (inactive),
CC(=O)N1CCN(c2ccc(NCc3ccc(C(C)C)cc3)cc2)CC1,,12.6 µM (active)

Compound,"activity change, negative = inhibition",Potency
CCN1C(=O)/C(=C\N2CCN(c3ccccc3)CC2)SC1=S,-25.9% (inactive),
Cc1ccnc(N2CCC(C(=O)NC3CCCCCC3)CC2)n1,6.51% (inactive),
CC(C)C(=O)OCC(=O)Nc1ccc2c(c1)CCC2,2.52% (inactive),
COc1cnc(SCc2ccc(Cl)c(Cl)c2)nc1Cl,13.5% (inactive),
CC(=O)N1C(=O)C2(Nc3ccccc3N2)c2ccccc21,3.55% (inactive),
C=CCNC(=S)N/N=C/c1ccc(OCc2ccccc2)cc1,-12.6% (inactive),
CCOCCCNC(=O)C(NC(=O)c1ccc(=O)[nH]c1)c1ccc(C)cc1 (stereo not drawn),3.28% (inactive),
COc1ccc(-c2cc3nc(C)c(CCC(=O)NC(C)CCc4ccco4)c(C)n3n2)c(OC)c1 (stereo not drawn),13.3% (inactive),
COc1ccc(Nc2nc(=O)[nH]nc2C)cc1,-3.1% (inactive),
COc1cccc(-c2cc(=O)c3cc(NC(=O)c4ccc(C)cc4)ccc3[nH]2)c1,-28.3% [at 0.0915 µM] (inactive),
S=C(NCc1ccc(Cl)cc1)NC12CC3CC(CC(C3)C1)C2,,15.8 µM (active)
Cc1nnc(NC(=O)CSc2nc(C3CCCCC3)nc3ccccc23)s1,4.22% (inactive),
CCOC(=O)C1=C(C)Nc2sc(C(=O)c3ccc(Br)cc3)c(N)c2C1c1ccc(C(=O)OC)cc1 (stereo not drawn),-18.9% (inactive),
C[C@@H]1C(c2ccc(F)cc2)=NN(c2ccc(Br)cc2)[C@H]1C(=O)N1CCOC1=O,-11.1% [at 0.0915 µM] (inactive),
CC(C)(CNC(=O)c1cc(=O)[nH]c2ccccc12)N1CCOCC1,4.69% (inactive),
Cc1ccc(-c2csc(NC(=O)Cc3cccs3)n2)cc1C,-5.8% (inactive),
O=c1[nH]c2ccccc2n2c(-c3ccccc3)nnc12,,10 µM (active)
C(=N/N1CCN(c2ccccc2)CC1)/c1cccs1,-1.53% (inactive),
C#CCN(N(C)c1ncc(C(F)(F)F)cc1Cl)S(=O)(=O)c1ccc2ccccc2c1,-5.59% (inactive),
CCn1c(-c2ccoc2C)n[nH]c1=S,13% (inactive),
O=C1CSC2=NCN(c3ccccc3)CN12,1.46% (inactive),
CCCSc1nsc(N)n1,-13% (inactive),

Compound,"activity change, negative = inhibition",Potency
COc1cc(/C=N/O)cc(Br)c1OCc1cccc(Cl)c1,-5.31% (inactive),
C/C=C1\C2C=C(C)CC1(N)c1ccc(=O)[nH]c1C2 (stereo not drawn),-9.9% [at 0.0915 µM] (inactive),
COC(=O)c1ccccc1NC(=O)CN(Cc1ccc(Cl)cc1)S(C)(=O)=O,7.94% (inactive),
C=CCC1CCC(=O)N2CCCC12 (stereo not drawn),-5.32% [at 0.0915 µM] (inactive),
O=C(OC1CCCCC1=O)c1cccc(S(=O)(=O)NCc2ccccc2)c1 (stereo not drawn),-5.34% (inactive),
COc1cc(OC)c2c(c1)OC(=O)CC2c1cc(OC)c(OC)c(OC)c1 (stereo not drawn),-2.71% [at 0.0915 µM] (inactive),
COC(=O)CNC(=O)c1ccccc1F,1.73% (inactive),
Cc1ccc(NC(=O)Cn2nc(C)c3ccccc3c2=O)c(C)c1,-7.07% (inactive),
CCOc1ccc(N=Cc2c(O)n(-c3cccc(C)n3)c(=O)c3ccccc23)cc1,-20.5% (inactive),
CCc1ccc(C(=O)CSc2nnc(C)c(=O)[nH]2)cc1,2.83% (inactive),
Cc1cc(N/C=C\C(=O)c2ccc(Cl)c(Cl)c2)no1,-13.7% (inactive),
CCCCN1C(=O)/C(=C2/C=CC=CN2C)SC1=S,-27% (inactive),
Cc1ccc(S(=O)(=O)N2CCC(=O)N([C@H](COCc3ccccc3)Cc3ccccc3)CC2)cc1,6.39% [at 0.0915 µM] (inactive),
CCOC(=O)C1C/C(=C\C(C)=O)c2cccc(C(F)(F)F)c2O1 (stereo not drawn),4.83% [at 0.0915 µM] (inactive),
O=c1cc(-c2ccc(O)c(O)c2)oc2cccc(O)c12,,12.6 µM (active)
FC(F)(F)c1cnc(Oc2ccccc2-c2nnc(-c3ccc(Cl)cc3)o2)c(Cl)c1,-0.426% (inactive),
CCN(CC)CCn1c(=S)[nH]c2ncccc2c1=O,1.31% (inactive),
CS(=O)(=O)N(CC(=O)Nc1ccc(F)cc1F)c1cccc([N+](=O)[O-])c1,-23% (inactive),
Cc1cccc(-c2cc(=O)c3cc(C)ccc3o2)c1,-4.12% (inactive),
CC(C)CCNC(=O)CC1C(=O)N(Cc2ccccc2)C(C)c2nc3ccccc3n21 (stereo not drawn),12.6% (inactive),
CNC(=O)c1nnc(Cc2ccc(Cl)cc2)o1,8.13% (inactive),
O=C(COc1ccc(Br)cc1F)NC1CCN(Cc2ccccc2)CC1,29.1% (inactive),

Compound,"activity change, negative = inhibition",Potency
Cc1ccc(/C=N/NC(=O)c2sccc2OCc2ccc(F)cc2)cc1,6.49% (inactive),
O=S(=O)(c1ccc(Br)cc1)c1nc(-c2ccccc2)oc1NCc1cccnc1,24.4% (inactive),
O=C(Nc1ccccc1)c1ccccc1NC(=O)C(F)(F)F,0.576% (inactive),
Cc1ccc(CC2(O)CCN(CCOc3ccc(O)cc3)CC2)cc1,15.1% [at 0.0915 µM] (inactive),
Cc1ccccc1NC(=S)Nc1cccc([N+](=O)[O-])c1,-5.17% (inactive),
O=C(NCc1ccco1)c1ccc(Cn2c(=O)c3sccc3n(Cc3ccc(F)cc3)c2=O)cc1,-11.1% (inactive),
COCC(C)NC(=O)c1ccc(-n2nc(C(F)(F)F)cc2-c2cccs2)cc1 (stereo not drawn),4.55% (inactive),
COc1ccc(C2CC(=O)Oc3ccc(C(C)(C)C)cc32)cc1 (stereo not drawn),-11.2% [at 0.0915 µM] (inactive),
COc1ccc(C(=O)Nc2ccc(S(=O)(=O)NC(C)C)cc2)cc1,-1.16% (inactive),
Cc1nnc(SCC(=O)NC(=O)NC2CCCC2)n1N,2.83% (inactive),
COc1ccccc1N=C(C)C1=C(O)COC1=O,1.25% (inactive),
CC1CCCCC1NC(=O)C1CCCN1S(=O)(=O)c1cccc2nsnc12 (stereo not drawn),5.08% (inactive),
C=C(C)CSc1nnc(-c2ccc(C)cc2)n1N,-9.67% (inactive),
O=C(c1ccccc1)N1CCN(c2ccc([N+](=O)[O-])c(NCc3ccco3)c2)CC1,-17.9% (inactive),
CCCCNCc1ccc(SC)cc1,21.2% (inactive),
COCc1cc(=O)[nH]c2cc(NC(=O)C(F)(F)F)c(C)cc12,-0.389% (inactive),
O=C(Nc1nnc(C2CC2)s1)c1ccccn1,28.8% (inactive),
NS(=O)(=O)c1ccc(CCNC(=O)Nc2ccc(Cl)cc2)cc1,-0.0198% (inactive),
Cc1c(O)c(Br)c(C)c(O)c1Br (tested in a mixture with another compound),,2 µM (active)
CCOC(=O)C1=C(C)c2ccccc2OC1(C)C(=O)OCC (stereo not drawn),0.734% [at 0.0915 µM] (inactive),
